# In the library only some 11% were active in any assay of this set; here they are far more common.
# VP16 counter: inhibits Gal4-VP16 luciferase reporter, ROR gamma counter-screen. Drosophila S2 Gal4-VP16 UAS-luciferase, luminescence, 20 h. Potency, µM (highest dose often 53.6 µM), inactives show at the top dose activity, negative = inhibition, usual class: inhibitors. 3.5% of 310,000 active;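 further: Gal4-VP16 expression switched on by copper sulfate through the metallothionein promoter; potency means the concentration at half of the fitted maximal effect; on the % scale 0 is the no-effect control and ±100 the full control effect; nearly all actives have a fitted effect of over 50% in size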
# RORg inh: blocks mouse ROR gamma transcriptional activity | P51450 | Potency, µM (series often up to 53.6 µM), inactives show top-dose activity change, negative = inhibition, usual class: inhibitors | Drosophila S2 Gal4-RORgamma UAS-luciferase reporter, 20 h | AID 2551 | 5.4% of 310,000 active; further: potency means the concentration at half of the fitted maximal effect; on the % scale 0 is the no-effect control and ±100 the full control effect; nearly all actives have a fitted effect of over 60% in size
# Target sequence (P51450 whole entry, looked up, the tested form may be a part): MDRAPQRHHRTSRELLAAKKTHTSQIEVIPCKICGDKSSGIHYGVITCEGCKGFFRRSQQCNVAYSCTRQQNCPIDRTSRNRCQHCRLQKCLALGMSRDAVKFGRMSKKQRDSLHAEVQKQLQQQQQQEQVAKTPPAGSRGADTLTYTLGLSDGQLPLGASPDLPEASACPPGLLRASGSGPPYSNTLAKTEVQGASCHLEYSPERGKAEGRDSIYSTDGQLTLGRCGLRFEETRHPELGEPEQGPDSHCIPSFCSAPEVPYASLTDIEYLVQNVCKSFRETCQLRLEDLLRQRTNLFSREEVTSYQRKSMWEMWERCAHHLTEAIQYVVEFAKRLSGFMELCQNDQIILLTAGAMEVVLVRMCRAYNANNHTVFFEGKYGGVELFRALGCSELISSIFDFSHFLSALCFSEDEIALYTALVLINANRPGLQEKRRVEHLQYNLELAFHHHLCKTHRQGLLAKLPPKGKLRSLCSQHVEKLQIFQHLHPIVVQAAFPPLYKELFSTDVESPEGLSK
#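 In this cell-based reporter format, copper sulfate (700 uM final) drives Gal4–ROR gamma fusion expression from a metallothionein promoter in Drosophila Schneider cells; compounds preincubated 1 hr, reporter read after 20 hr at ambient temperature.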
# IL-1B inflam inh: inhibitors of inflammasome signaling (IL-1 beta secretion); 4.7% of 360,000 active; AID 743279; THP-1 LPS/ATP IL-1B secretion, AlphaLISA, 16 h; active compounds read low; activity change, % at 57.5 µM; in the data active means activity change below about -50%; inconclusive means mostly about -30% to -49%; further: on the % scale 0 is the no-effect control and ±100 the full control effect
#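 THP-1 cells pretreated 1 hr with compounds (up to 57.5 uM final), then stimulated with LPS (250 ng/mL final) plus ATP (1.25 mM final); secreted IL-1B measured by AlphaLISA after 16 hr, decreased signal indicating inhibition.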
# SW480 rereplic: induces DNA re-replication in SW480 colon adenocarcinoma cells; AID 624297; Potency, µM (top dose mostly 46.1 µM), inactives show at the top dose re-replication activation, most hits filed as activators; SW480 DNA re-replication, Hoechst DNA content imaging, 48 h; 1.8% of 340,000 active; further: potency means the concentration at half of the fitted maximal effect; % of control where 0% means no effect; nearly all actives have a fitted effect of over 55% in size
#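 Image-based read-out: total Hoechst fluorescence of nuclei (405 nm excitation, 500-530 nm emission), with hits raising the fraction of high-intensity nuclei. SW480 colon cells incubated 48 hr with compounds at 37 C.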
# MCF10A rerep: DNA re-replication induction in MCF 10a cells; AID 624296; MCF 10A DNA re-replication, Hoechst nuclear intensity, 48 h; Potency, µM (doses to about 46.1 µM), for the others: at the top dose activity, positive = re-replication, usual class: activators; 2.9% of 350,000 active; further: potency means the concentration at half of the fitted maximal effect; % of control where 0% means no effect; nearly all actives have a fitted effect of over 50% in size
# * marks the source's active call; other numbers are inactive results; u = inconclusive; x = no result given; [ ] = dose if it differs, or a comment. Unless noted, the call rests on the fitted dose curve; in most records, active means well fitted curve in the direction sought with a large enough effect; inconclusive means small, poorly fitted or top-dose-only effect, or another doubt; inactive means no such curve, though single readings can be large; an effect the other way counts as inactive or inconclusive.
SMILES,VP16 counter,RORg inh,IL-1B inflam inh,SW480 rereplic,MCF10A rerep
CCOc1ccc(C(=O)NC(C(=O)NCc2ccccc2OC)C(C)C)cc1 (stereo not given),9%,-17%,6,-2%,-2%
COC(=O)Nc1nc2ccc(C(=O)c3ccccc3)cc2[nH]1,-20%,30%,x,0.29µM*,u
Oc1c(Br)cc(Br)cc1/C=N/NC(=S)N[C@H]1CC2C=CC1C2 (stereo not given in full),u,u,90,u,5.8µM*
O=C1OCCN1C(=O)[C@H]1[C@H](c2ccc(F)cc2)C(c2ccc(F)cc2)=NN1c1ccc(Br)cc1,19%[40.7 µM],2%[40.7 µM],-61*,u,u
Cc1ccc2nc(C)cc(Nc3ccc([N+](=O)[O-])cc3)c2c1,5µM*,7.1µM*,15,9.2µM*,2.9µM*
CCCCCCCC(=O)N/N=C(\C)c1ccc(N)cc1,-15%,19%,x,x,x
Cc1cc(NC(=NC2CC2)c2ccccc2)n(-c2ccccc2)n1,-19%,-35%,-13,-1%,-6%
O=c1c2ccccc2nc2n1C(CSCc1ccc(Cl)cc1Cl)CS2 (stereo not given),22µM*,-2%,u,-2%,0%
O=[N+]([O-])c1cccc(-c2nc3ccccc3s/c2=N/O)c1,-13%,13%,-81*,69%,u
COc1ccc2nc(NC(=O)c3cccs3)sc2c1,u,10µM*,-4,0%,5%
CCNC(=O)c1cccc(S(=O)(=O)N2CCCCCC2)c1,-8%,36%,11,-689%,-3%
O=C(COc1ccccc1F)Nc1cc(S(=O)(=O)N2CCOCC2)ccc1N1CCOCC1,18%,-16%,u,-1%[1.84 µM],7%
S=C(Nc1ccccc1Cl)N1CCCCCC1,18%,-25%,0,1%,-17%
Cc1ccc(/C=N/NC(=O)c2nnn(-c3nonc3N)c2CN(C)C)s1,-6%,13%,0,11%,-1%
CCOc1ccccc1NC(=O)CCn1ccnc1,-1%,-8%,-8,u,1%
CC(/C=C/c1ccco1)=N\NC(=O)c1cccc(Cl)c1,3.5µM*,4µM*,-1,u,1%
O=c1c(-c2ccc(F)cc2)nc2cnc(Nc3ccccc3)nc2n1C[C@H]1CCCO1,-8%,-16%,x,x,x
O=C(Nc1cccc2ncccc12)c1ccc(OCc2ccccc2)cc1,-8%,43%,8,-33%,1.5µM*
Cc1ccc(CSc2nc3c(c(N(C)C)n2)CCCC3)cc1,-6%[0.365 µM],u,22,15µM*,13µM*
CCOc1ccc2nc(N3C(=O)CNC3=S)sc2c1,2.8µM*,1µM*,-97*,u,u
O=C(CCN1CCN(CCO)CC1)Nc1ccccc1,5%,1%,10,-5%,0.65µM*
CCCCC(=O)N/C(N)=N/c1nc2ccccc2o1,-12%,u,-11,1%,7%
Cc1cc(C(=O)N2CCN(c3ncccn3)CC2)c(C)o1,-1%[0.365 µM],22µM*,-11,24%,1%
COc1cccc(C(C(=O)NC2CCCC2)N2CCN(c3cc(C)ccc3C)CC2)c1OC (stereo not given),x,x,-59*,x,x
Cc1cc(C)nc(SCc2ccc(C(=O)N/N=C/c3ccccn3)cc2)n1,14µM*,7.1µM*,121,-6%,-3%
SMILES,VP16 counter,RORg inh,IL-1B inflam inh,SW480 rereplic,MCF10A rerep
CCCCNC(=O)C1(C)CCCCN1C(=O)c1cc(-c2ccccc2)cs1 (stereo not given),x,x,33,x,x
O=C(c1cc(C(F)(F)F)cc(C(F)(F)F)c1)N1CCC[C@@]2(CCN(c3ccncc3)C2)C1,7%,-5%,x,x,x
CCCCNc1nc(-c2ccccc2)cc(C(F)(F)F)c1C(N)=O,u,u,-70*,17%,3%
Cc1cc2nc(C3CCCCC3)c(Cc3cccc(Cl)c3)n2c(C)c1Br,x,x,38,x,x
Oc1cccc(/C=C/c2ccc3cccc(O)c3n2)c1,5µM*,-108%,4,0%,u
C(#Cc1ccccc1)C[N+]1(CC#Cc2cccc3ccccc23)CCOCC1,-23%,u,-84*,-8%,2%
O=C(c1csnn1)N1CCC2(CCCN(c3ccc(-c4ccccc4)cc3)C2)CC1,12%,14%,x,x,x
O=C1CSC(=S)N1N=Cc1c[nH]c2ccc(Br)cc12,x,x,3,x,x
O=[N+]([O-])c1ccc(CNc2ccc(F)cc2)s1,-4%,-11%,-85*,u,7%
O=C1CC(=O)N(CCNc2ncc(C(F)(F)F)cc2Cl)C(=O)N1,-4%,24%,-2,-5%,u
CC1(C(=O)NS(=O)(=O)Cc2ccccc2)CCN1C(=O)C1(c2ccc(Cl)cc2)CC1 (stereo not given),x,x,43,x,x
COc1ccc(C(=O)CSc2nc3ccccc3n2CC(=O)c2ccccc2)cc1,-4%,-10%,-25,15%,4%
CC(Nc1ncnc2sccc12)c1ccccc1 (stereo not given),1.4µM*,u,-8,-3%,7%
COc1ccc(OC)c(NC(=O)CCN2CCCCCC2)c1,-8%,-19%,9,10%,2%
O=C(CCCSc1nc2ccccc2[nH]1)Nc1ccccc1,-19%,24%,-50*,-5%,1%
O=C1N/C(=C\c2ccccc2)c2ccccc21,x,-1%[0.365 µM],34,u,18µM*
O=C(COc1ccc(Oc2ccccc2)cc1)NCc1cn2ccccc2n1,-9%,28%,7,u,15µM*
CCc1ccc2c(c1)N(C[C@H](C)CN(C)C)c1ccccc1S2,-11%,-9%[10 µM],x,u,15%
COC(=O)[C@@H]1C2CC3c4[nH]c5cc(OC)ccc5c4CCN3CC2C[C@H](OC(=O)c2cc(OC)c(OC)c(OC)c2)C1OC (stereo not given in full),2%,19%,x,x,x
C=CCN1C(=O)N/C(=C/c2ccccc2OCC(=O)Nc2ccc(F)cc2)C1=O,-16%,-30%,3,333%,23µM*
NNc1nnnc2c1sc1nc(N3CCOCC3)c3c(c12)CCCC3,-3%,-33%,0,-22%,-2%
Cc1cccc(CNc2ncnc3ccc(-c4ccccc4C#N)cc23)c1,-12%,-31%,x,x,x
CCCCCCCCC1OC1CCCCCCCC(=O)O (stereo not given),-6%,18%,x,x,x
NCCCCNS(=O)(=O)c1ccc2c(Cl)cccc2c1,2%,-27%,x,x,x

# Screening results: PubChem, National Center for Advancing Translational Sciences (NCATS)
